From PubChem BioAssay (NCATS)
Several values for one entry are separate records, joined by “and”; a condition that tells them apart may be missing. Equal values may be shown once. Inconclusive results are not listed. Activity calls are given as the source filed them. Unless noted, calls follow the shape of the dose curve; as a rule, active = well fitted curve in the direction sought with a large enough effect; inconclusive = small, poorly fitted or top-dose-only effect, or another doubt; inactive = no such curve, though single readings can be large; an effect the other way counts as inactive or inconclusive.

What was measured:
[1] = qHTS assay for small molecule disruptors of the mitochondrial membrane potential - 1 hr assay (AID 651754; calls by dose curve; also: % is scaled to controls: 0 for no effect and ±100 for the full control effect; nearly all actives have a fitted effect of over 35% in size)
Summary of the method: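 HepG2, 2,000 cells/well, overnight attachment; cpd or DMSO 1 hr, 37C/5% CO2; Mito-MPS dye 30 min, 37C; fluorescence monomer (490/535) and aggregate (540/590).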

[2] = qHTS assay for small molecule disruptors of the mitochondrial membrane potential - 5 hr assay (AID 651755; calls by dose curve; also: % is scaled to controls: 0 for no effect and ±100 for the full control effect; nearly all actives have a fitted effect of over 40% in size)
Summary of the method: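 HepG2 cells (2,000/well), attached overnight, exposed to compound 5 hr at 37C, then Mito-MPS dye 30 min. Fluorescence read for monomers (490/535 nm) and aggregates (540/590 nm).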

[3] = target: Tumor necrosis factor (Homo sapiens) (UniProt P01375); experiment: qHTS assay to identify small molecules that stimulate Tumor Necrosis Factor-alpha (TNF-alpha) secretion (AID 651757; active = well fitted curve in the direction sought with a large enough effect in the signal ratio; the % refers to the signal ratio; also: 0% is about no effect)
Chain of Tumor necrosis factor (Homo sapiens) (P01375 whole entry, looked up): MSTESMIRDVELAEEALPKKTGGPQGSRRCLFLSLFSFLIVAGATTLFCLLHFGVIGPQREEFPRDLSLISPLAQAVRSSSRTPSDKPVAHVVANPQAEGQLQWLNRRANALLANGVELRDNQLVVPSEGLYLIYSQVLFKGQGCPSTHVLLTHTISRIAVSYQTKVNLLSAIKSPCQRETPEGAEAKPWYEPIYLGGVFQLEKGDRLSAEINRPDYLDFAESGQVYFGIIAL
Summary of the method: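 Read-out is HTRF, a TR-FRET sandwich of cryptate- and XL665-labeled anti-TNF-alpha antibodies detecting cytokine secreted by THP-1 cells. Cells had been incubated with test compounds at 37 C for 17 hrs beforehand.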

[4] = qHTS assay to identify small molecules that stimulate interleukin-8 (IL-8) secretion (AID 651758; active = well fitted activation curve with a large enough effect in the signal ratio; the % refers to the signal ratio; also: 0% is about no effect)
Summary of the method: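 THP-1 cells (2000/well) exposed to compound 16 h at 37 C; secreted IL-8 then detected by HTRF with cryptate- and XL665-labelled anti-IL-8 antibody pair after 1-3 h at room temperature.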

[5] = qHTS assay for environmental chemicals that activate the Aryl hydrocarbon Receptor (AhR) signaling pathway (AID 651777); details: 1A2-DRE human hepatoma cells, luciferase, 24 h; activation: stronger effect = higher value; also: % of control where 0% means no effect; nearly all actives have a fitted effect of over 15% in size
Summary of the method: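 Quantitative HTS in stably transfected human liver-derived cells whose luciferase gene sits downstream of the CYP1A2 promoter and dioxin response element. After 24 hr exposure at 37 C, One-Glo luminescence was measured.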

[6] = target: Peroxisome proliferator-activated receptor alpha (Homo sapiens) (UniProt Q07869); experiment: qHTS assay for small molecule agonists of the peroxisome proliferator-activated receptor alpha (PPARalpha) signaling pathway (AID 651778); details: PathHunter PPARalpha complementation, chemiluminescence, 6 h; stronger effect = higher value; also: % of control where 0% means no effect
Chain of Peroxisome proliferator-activated receptor alpha (Homo sapiens) (Q07869 whole entry, looked up, the tested form may be a part): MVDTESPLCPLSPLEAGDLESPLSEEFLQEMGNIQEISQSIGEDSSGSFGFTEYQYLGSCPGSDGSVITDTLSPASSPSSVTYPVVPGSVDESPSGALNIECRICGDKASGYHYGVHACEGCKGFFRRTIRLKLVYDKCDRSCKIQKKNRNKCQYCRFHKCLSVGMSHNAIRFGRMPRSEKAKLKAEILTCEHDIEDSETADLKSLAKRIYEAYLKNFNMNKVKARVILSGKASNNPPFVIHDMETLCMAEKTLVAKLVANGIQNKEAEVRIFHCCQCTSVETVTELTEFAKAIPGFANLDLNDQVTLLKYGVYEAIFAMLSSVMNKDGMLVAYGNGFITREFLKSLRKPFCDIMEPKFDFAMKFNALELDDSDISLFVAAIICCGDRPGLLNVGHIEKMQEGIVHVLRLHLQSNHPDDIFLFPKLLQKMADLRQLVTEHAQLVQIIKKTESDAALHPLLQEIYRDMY
Summary of the method: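 Enzyme-fragment complementation assay in which ligand-bound PPARalpha translocates and forms an active enzyme that generates chemiluminescence. Cells were plated overnight, exposed to compound for 6 hr at 37 C, and then given detection reagent for 60 min at room temperature.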

[7] = target: Nuclear receptor ROR-gamma (Homo sapiens) (UniProt P51449); experiment: qHTS assay for small molecule antagonists of the retinoid-related orphan receptor gamma (ROR-gamma) signaling pathway (AID 651802);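 also: luciferase reporter luminescence driven by ROR response element; series mostly up to about 92 µM; % is scaled to controls: 0 for no effect and ±100 for the full control effect; nearly all actives have a fitted effect of over 60% in size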
Chain of Nuclear receptor ROR-gamma (Homo sapiens) (P51449 whole entry, looked up): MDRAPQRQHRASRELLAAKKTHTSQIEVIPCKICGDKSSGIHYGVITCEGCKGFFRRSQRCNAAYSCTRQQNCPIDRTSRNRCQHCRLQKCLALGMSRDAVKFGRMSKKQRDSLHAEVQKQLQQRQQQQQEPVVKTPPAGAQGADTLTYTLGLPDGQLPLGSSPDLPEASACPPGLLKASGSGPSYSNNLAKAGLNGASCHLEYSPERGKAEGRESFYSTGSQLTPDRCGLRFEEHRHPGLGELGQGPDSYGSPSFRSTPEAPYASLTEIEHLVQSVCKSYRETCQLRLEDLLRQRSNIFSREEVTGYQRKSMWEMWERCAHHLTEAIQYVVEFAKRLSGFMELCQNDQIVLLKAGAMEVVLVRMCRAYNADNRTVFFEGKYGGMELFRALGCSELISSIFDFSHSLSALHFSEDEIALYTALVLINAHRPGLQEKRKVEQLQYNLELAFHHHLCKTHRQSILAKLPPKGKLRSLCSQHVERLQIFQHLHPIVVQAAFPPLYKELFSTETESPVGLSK
Summary of the method: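 CHO, TET-inducible ROR + RORE-LUC reporter, 1536-well qHTS. Compound pinned, doxycycline added, 16hr 37C/5% CO2. ONE-Glo, 30 min RT, luminescence; signal drop scored as antagonism.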

[8] = qHTS assay for small molecule agonists of the antioxidant response element (ARE) signaling pathway measured by Nrf2-dependant transcriptional activity (AID 720636; active = well fitted curve in the direction sought with a large enough effect in the repeat runs; an effect the other way counts as inactive or inconclusive; also: % of control where 0% means no effect)
Summary of the method: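 Quantitative HTS format in HepG2 cells stably expressing an ARE-luciferase reporter; 16 hr compound treatment at 37 C, luciferase signal detected with ONE-Glo.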

[9] = qHTS assay for small molecule antagonists of the retinoid-related orphan receptor gamma (ROR-gamma) signaling pathway - cell viability counter screen (AID 720652; active = well fitted curve in the direction sought with a large enough effect in the repeat runs; an effect the other way counts as inactive or inconclusive;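 also: series mostly up to about 92 µM; compound exposure lasted 16 hr before ATP read; % is scaled to controls: 0 for no effect and ±100 for the full control effect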)
Summary of the method: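 Luminescence from CellTiter-Glo after 30 min at room temperature reported cellular ATP as the cytotoxicity measure. Cells were the CHO reporter line with doxycycline-induced ROR-gamma expression, exposed to compound for 16 hr at 37 C.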

[10] = qHTS assay for small molecule agonists of the antioxidant response element (ARE) signaling pathway measured by Nrf2-dependant transcriptional activity - cell viability counter screen (AID 720653; active = well fitted curve in the direction sought with a large enough effect in the repeat runs; an effect the other way counts as inactive or inconclusive; also: % is scaled to controls: 0 for no effect and ±100 for the full control effect); details: ARE-bla HepG2 viability, CellTiter-Glo ATP luminescence, 16 h; stronger effect = lower value
Summary of the method: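 ARE-bla HepG2 cells treated with compounds for 16 h at 37C; this counter screen measures viability as intracellular ATP by CellTiter-Glo luminescence after 30 min at room temperature.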

[11] = qHTS assay for cell viability of HEK293 cells (AID 743288); details: ATP luminescence (CellTiter-Glo), 18 h, stronger effect = lower value; also: % is scaled to controls: 0 for no effect and ±100 for the full control effect; nearly all actives have a fitted effect of over 50% in size
Summary of the method: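 HEK293 parental, 2,000 cells/well; ≥5 h pre-incubation 37 C; pintool compound addition; 18 h, 37 C; CellTiter-Glo 30 min RT; luminescence read.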

[12] = qHTS assay for cell viability of the p53RE-bla HCT-116 cell line (AID 743292); also: % is scaled to controls: 0 for no effect and ±100 for the full control effect; nearly all actives have a fitted effect of over 55% in size
Summary of the method: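 Viability of compound-treated p53RE-bla HCT-116 cells is taken from ATP-dependent luciferase luminescence. Treatment lasts 16 h at 37 C after a 5 h settling period; detection follows 30 min at room temperature.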

[13] = target: Nuclear receptor subfamily 1 group I member 2 (Rattus norvegicus) (UniProt Q9R1A7); experiment: qHTS assay for small molecule activators of the rat pregnane X receptor (rPXR) signaling pathway (AID 651751; call rule not given here; also: 0% is about no effect); details: rPXR reporter cells, luciferase (One-Glo), 24 h
Chain of Nuclear receptor subfamily 1 group I member 2 (Rattus norvegicus) (Q9R1A7 whole entry, looked up): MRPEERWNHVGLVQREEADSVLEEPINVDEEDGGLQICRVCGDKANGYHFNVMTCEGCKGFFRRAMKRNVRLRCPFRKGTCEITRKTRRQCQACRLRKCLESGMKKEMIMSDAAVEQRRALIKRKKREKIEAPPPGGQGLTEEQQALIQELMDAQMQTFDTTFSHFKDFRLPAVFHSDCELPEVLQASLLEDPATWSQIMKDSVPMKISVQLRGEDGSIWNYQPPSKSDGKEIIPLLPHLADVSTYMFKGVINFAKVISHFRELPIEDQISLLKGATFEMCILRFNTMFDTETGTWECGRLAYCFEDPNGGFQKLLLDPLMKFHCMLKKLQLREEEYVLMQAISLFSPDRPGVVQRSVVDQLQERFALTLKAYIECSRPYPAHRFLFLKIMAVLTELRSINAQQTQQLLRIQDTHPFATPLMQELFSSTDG

[14] = qHTS assay for small molecule activators of the human pregnane X receptor (PXR) signaling pathway (AID 720659; call rule not given here; also: 0% is about no effect)

O=Cc1ccc(CO)o1
inactive: Potency [1] | Potency [2] | Potency [3] | Potency [4] | activation [5] -1.71% | max response [6] -3.35% | Potency [7] | outcome [8] | Potency [9] | max response [10] -0.711% | max response [11] 6.14% | Potency [12] | max response [13] 1.25% | outcome [14]

O=C(O)c1c(Cl)cccc1Cl
inactive: Potency [1] | Potency [2] | Potency [3] | Potency [4] | activation [5] -0.92% | max response [6] 0.175% | Potency [7] | outcome [8] | Potency [9] | max response [10] -7.83% | max response [11] -0.226% | max response [13] -2.07% | outcome [14]

CCC(C)(C)C
inactive: Potency [1] | Potency [2] | Potency [3] | Potency [4] | activation [5] -1.03% | max response [6] -1.79% | Potency [7] | outcome [8] | Potency [9] | max response [10] -1.09% | max response [11] -11.7% | Potency [12] | max response [13] -3.38% | outcome [14]

CC(C)=C1CCC(C)CC1=O (stereo unspecified)
inactive: Potency [1] | Potency [2] | Potency [3] | Potency [4] | activation [5] -0.665% | max response [6] -4.55% | Potency [7] | outcome [8] | Potency [9] | max response [10] 3.25% | max response [11] 10.3% | Potency [12] | max response [13] -2.32% | outcome [14]

CCCOCC(C)OCC(C)O (stereo unspecified)
inactive: Potency [1] | Potency [2] | Potency [3] | Potency [4] | activation [5] -2.16% | max response [6] -1.53% | Potency [7] | outcome [8] | Potency [9] | max response [10] -10.5% | max response [11] -8.35% | Potency [12] | max response [13] -1.49% | outcome [14]

O=[N+]([O-])c1cccc(C(F)(F)F)c1
inactive: Potency [1] | Potency [2] | Potency [3] | Potency [4] | activation [5] 0.319% | max response [6] 2.74% | Potency [7] | outcome [8] | Potency [9] | max response [10] 14.6% | max response [11] 0.368% | Potency [12] | max response [13] -1.97% | outcome [14]

CC(C)Cc1nccs1
inactive: Potency [1] | Potency [2] | Potency [3] | Potency [4] | activation [5] 1% | max response [6] -1.04% | Potency [7] | outcome [8] | Potency [9] | max response [10] 25.9% | max response [11] -11.2% | Potency [12] | max response [13] 7.57% | outcome [14]

Cc1ccccc1C=O
inactive: Potency [1] | Potency [2] | Potency [3] | Potency [4] | activation [5] -0.786% | max response [6] -2.49% | Potency [7] | outcome [8] | Potency [9] | max response [10] -9.4% | max response [11] 5.96% | max response [13] 1.66% | outcome [14]

CC(C)Nc1ccccc1
inactive: Potency [1] | Potency [2] | Potency [3] | Potency [4] | activation [5] 0.225% | max response [6] -3.92% | Potency [7] | outcome [8] | Potency [9] | max response [10] -8.81% | max response [11] -1.42% | Potency [12] | max response [13] 4.55% | outcome [14]

c1ccsc1
inactive: Potency [1] | Potency [2] | Potency [3] | Potency [4] | activation [5] -0.706% | max response [6] -6.32% | Potency [7] | outcome [8] | Potency [9] | max response [10] 9% | Potency [12] | max response [13] -1.04% | outcome [14]

CC(=O)c1nccs1
inactive: Potency [1] | Potency [2] | Potency [3] | Potency [4] | max response [6] -1.62% | Potency [7] | outcome [8] | Potency [9] | max response [10] 25.7% | max response [11] -7.91% | Potency [12] | max response [13] 8.24% | outcome [14]

CCCCC=O
inactive: Potency [1] | Potency [2] | Potency [3] | Potency [4] | max response [6] -1.36% | Potency [7] | outcome [8] | Potency [9] | max response [10] -1.82% | max response [11] -6.95% | Potency [12] | max response [13] -1.64% | outcome [14]

Cc1ccc2cccnc2c1
inactive: Potency [1] | Potency [2] | Potency [3] | Potency [4] | activation [5] 0.306% | max response [6] -8.31% | Potency [7] | outcome [8] | Potency [9] | max response [10] 0.459% | max response [11] 6.13% | Potency [12] | max response [13] -2.67%

Cc1ccccc1C#N
inactive: Potency [1] | Potency [2] | Potency [3] | Potency [4] | activation [5] 3.69% | max response [6] -1.24% | Potency [7] | outcome [8] | Potency [9] | max response [10] -8.58% | max response [11] -0.799% | Potency [12] | max response [13] -0.838% | outcome [14]

O=C(O)c1ccc(C(=O)O)cc1
inactive: Potency [1] | Potency [2] | Potency [3] | Potency [4] | activation [5] -0.394% and -1.3% | max response [6] -2.31% and 0.244% | Potency [7] | outcome [8] | max response [10] -2.71% and -15.5% | max response [11] 8.37% and 1.4% | Potency [12] | max response [13] -1.05% and -0.301% | outcome [14]

NC(=O)/N=N/C(N)=O
inactive: Potency [1] | Potency [2] | Potency [3] | Potency [4] | activation [5] -0.307% | max response [6] -8.1% | Potency [7] | outcome [8] | max response [10] 19.2% | max response [11] 1.54% | Potency [12] | max response [13] -0.787% | outcome [14]
